Screening data deposited in PubChem by National Center for Advancing Translational Sciences (NCATS).
The list is not random: actives were taken first. Their share in the collection is about 4.6%.
D1 agonist = human D1 receptor agonism; P21728; 1% of 360,000 active; HEK293 T-REx D1 cells, calcium flux, agonist mode; activation, % at 2 µM; also: 0% is about no effect
Target sequence (P21728 whole entry, looked up): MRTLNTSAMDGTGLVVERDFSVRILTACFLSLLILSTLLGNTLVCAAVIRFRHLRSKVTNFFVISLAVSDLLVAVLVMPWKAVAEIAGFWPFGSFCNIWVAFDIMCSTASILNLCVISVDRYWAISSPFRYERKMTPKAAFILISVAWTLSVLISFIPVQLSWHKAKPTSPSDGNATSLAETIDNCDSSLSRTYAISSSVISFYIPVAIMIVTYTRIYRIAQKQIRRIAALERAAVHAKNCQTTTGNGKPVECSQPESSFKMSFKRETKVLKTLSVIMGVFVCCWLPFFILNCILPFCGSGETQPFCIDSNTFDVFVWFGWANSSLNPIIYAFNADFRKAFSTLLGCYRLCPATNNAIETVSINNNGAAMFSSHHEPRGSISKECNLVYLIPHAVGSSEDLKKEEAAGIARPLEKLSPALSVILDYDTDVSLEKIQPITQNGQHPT
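Agonism was scored from calcium flux recorded over 180 s (1 read/s) after pintool compound addition, following a 10-cycle baseline. Cells were inducible force-coupled HEK293 TREx D1, plated overnight at 30 C and loaded with no-wash calcium dye.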
Epigenetic reg = regulators of epigenetic silencing causing reporter derepression in mouse cells | murine LDR cells, GFP reporter derepression, 30 h | Potency, µM (highest dose often 53.9 µM), inactives show at the top dose GFP activation, actives largely listed as activators | 0.2% of 280,000 active | AID 1865; active = well fitted activation curve with a large enough effect; also: potency is read from the fitted curve at half-maximal effect; % of control where 0% means no effect; nearly all actives have a fitted effect of over 60% in size
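Murine LDR cells bearing a silenced CMV-driven GFP reporter were exposed to compound for 30 h at 37 C. After PBS washes, GFP-positive cells (20-120 um objects) counted by laser-scanning microplate cytometry.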
D1 potentiator = enhances dopamine response at the human D1 receptor. P21728. HEK293 TREx D1 cells, calcium flux, dopamine EC20 potentiation. potentiation, % at 10 µM. 0.036% of 360,000 active. AID 504651; in the data active = potentiation above about 30%; also: 0% is about no effect
TRHR agonist = activates the human TRH receptor; TRHR cells, calcium flux fluo-8, FDSS agonist mode; activation, % at 2 µM; 0.18% of 360,000 active; also: 0% is about no effect
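TRHR-expressing cells loaded with fluo-8 calcium dye; 23 nL library compound pin-transferred, kinetic FDSS fluorescence (Ex 480/Em 530) recorded about 180 s for agonist-induced calcium release, before a 10 nM TRH EC20 addition for potentiator mode.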
TRHR PAM = allosteric enhancers of human TRH receptor; 0.66% of 360,000 active; P34981; AID 493056; enhancement, % at 2 µM; TRHR cells, fluo-8 calcium fluorescence, EC20 TRH enhancement; in the data active = enhancement above about 30%; also: 0% is about no effect
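Enhancer read-out: after compound pinning and an initial kinetic agonist-mode read, an EC20 of TRH (10 nM final) was injected and fluo-8 calcium signal (Ex 480/Em 530) followed at 1 s/cycle for 100 cycles in TRHR-expressing cells.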
D1 antag = antagonists of human D1 dopamine receptor. HEK293 TREx D1 cells, calcium flux, dopamine EC80; active compounds read low. 3.2% of 360,000 active. AID 504652. activity change, negative = inhibition, % at 10 µM; in the data active = activity change below about -30%; also: % is scaled to controls: 0 for no effect and ±100 for the full control effect
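Compound effects on dopamine-evoked calcium signalling were measured in tetracycline-induced HEK293 Trex D1 cells. Dopamine at EC80 followed a 180 s compound pre-read, and fluorescence was tracked kinetically for 180 s more.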
Active calls of the source: *; u = inconclusive; x = no result shown; ! = not confirmed by another sample; [ ] = dose if it differs, or a comment. Rule as the data show it, unless noted: active = activation above about 30%; inactive = the rest.

SMILES | D1 agonist | Epigenetic reg | D1 potentiator | TRHR agonist | TRHR PAM | D1 antag
Nc1ccc(NC(=S)Nc2ccccc2)cc1 | -2 | 1% | -1 | 0 | -4 | -57*
Cc1ccc(-c2[nH]c3cc(C(=O)NCCCn4ccnc4)ccc3c(=O)c2O)cc1 | 5 | 0% | -8 | 3 | 7 | -57*
CCOC(=O)N1CCC(NS(=O)(=O)c2cc(Br)cnc2N)CC1 | 2 | 0% | -8 | 0 | 10 | -30*
O=C(NC1CCCCC1)N(Cc1nc2ccccc2c(=O)[nH]1)C1CCCCC1 | 0 | -1% | 9 | 1 | -5 | -3
Cc1cccc(C(=O)n2nc(-c3ccco3)nc2NCc2ccccc2)c1 | 4 | -2% | -1 | 1 | -3 | -16
Nc1sc2c([n+]1CCCS(=O)(=O)[O-])CCCC2 | 4 | -2% | -4 | -2 | 6 | -31*
Cc1ccc(S(=O)(=O)N2CCN(C(=O)COC(=O)/C=C/c3ccc(F)cc3)CC2)c(C)c1 | 7 | x | -2 | 0 | -6 | -38*
O=C(Nc1ccc2snnc2c1)N1CCSCC1 | 14 | 10% | -5 | 1 | -1 | -2
CCN(c1ccccc1)S(=O)(=O)c1ccc(NCC2COc3ccccc3O2)nc1 (centres undefined) | 8 | 9% | 8 | -1 | 0 | -10
C[C@@H](CNC1CCCCC1)OC(=O)c1ccccc1 | x | 2%[16.9 µM] | x | x | x | x
Cc1cccc(NS(=O)(=O)c2ccc3[nH]c4c(c3c2)CCCCCC4)c1 | 1 | 7% | -6 | 0 | -2 | -87*
O=C(Cc1ccccc1)Nc1cccc(-c2cn3cccnc3n2)c1 | 0 | 1% | -2 | 0 | -1 | 19
CCc1ccc(Nc2ccc(C(N)=O)cc2[N+](=O)[O-])cc1 | 1 | -3% | -4 | 0 | 0 | -40*
Fc1ccc(-c2nn(-c3ccccc3)cc2CNCc2ccccc2)cc1 | 6 | u | 7 | 1 | 1 | 20
Cc1ccc(NC(=O)CCC(=O)NNC(=O)NC23CC4CC(CC(C4)C2)C3)cc1C | 50* | 0% | -3 | 0 | 5 | -11
CCN(CC(=O)NCc1ccc(F)cc1)Cc1nc2ccccc2c(=O)[nH]1 | 0 | 0% | -1 | 0 | 2 | 0
CCOC(=O)c1oc2ccc(S(=O)(=O)n3nc(-c4ccc(C)cc4)cc3N)cc2c1C | 1 | -4% | -1 | 1 | 42*! | -9
COc1ccc(CCNC(=O)c2ccc(CS(=O)(=O)c3ccc(C)cc3)o2)cc1OC | 8 | -10% | 1 | -1 | -6 | -31*!
COc1cc(/C=C/c2cc[n+](C)cc2)ccc1OCC(=O)Nc1ccccc1 | 2 | x | -7 | 1 | -2 | -9
COc1cccc(NC(=O)c2sc3nc(C)c(C(=O)Nc4ccc(C)cc4C)c(-c4sccc4C)c3c2N)c1 | 3 | 4% | -3 | 4 | -1 | 0
CCN1CCc2nc3sc(C(=O)N4CCc5ccccc5C4)c(N)c3cc2C1 | 6 | x | x | 1 | 15 | 2
NC(=O)c1nc(-c2ccc(F)c(F)c2)nc2c1[nH]c(=O)n2-c1cccc(Cl)c1 | 5 | -3% | -3 | 1 | 1 | 2
COc1ccc(C(CNC(=O)CNC(=O)c2ccccc2Cl)N2CCCC2)cc1 (centres undefined) | 0 | x | -6 | 0 | 13 | 4
CC(C)CN1C(=O)NC2(CCCc3ccccc32)C1=O (centres undefined) | 1 | x | 11 | -1 | -1 | -80*
CC1C(=O)CCC2[C@]1(C)CCC1[C@]2(C)CC[C@@]2(C)C3CC(C)(C)CC[C@]3(C)CC[C@@]12C (some centres undefined) | x | -1% | x | x | x | x
SMILES | D1 agonist | Epigenetic reg | D1 potentiator | TRHR agonist | TRHR PAM | D1 antag
Cc1ccc(NC(=O)C2CCN(c3nc4ccccc4nc3C(F)(F)F)CC2)cc1F | 6 | -5% | -5 | 1 | 0 | -2
CCCOCc1ccc(O)c2ncccc12 | 1 | 3.5µM* | 12 | 1 | 8 | 10
CC(=O)c1ccc(NC(=S)N(CCCN(C)C)Cc2ccccc2)cc1 | 8 | 0% | -2 | 1 | 3 | 4
COc1cc(Cl)c(C)cc1NC(=O)CSCc1nc(-c2ccc(OC)c(OC)c2)no1 | 0 | -1% | 4 | 0 | -5 | -5
CC(C)c1cc(N2CCN(C(=O)c3ccco3)CC2)n2c(nc3ccccc32)c1C#N | 0 | 0% | -3 | 0 | -3 | -33*
Cc1ccc(C)c(S(=O)(=O)NCc2ccc(C(=O)N3CCCCCC3)cc2)c1 | 13 | -2% | -10 | 0 | -11 | -32*
Cc1ccc(NC(=O)COC(=O)Cc2c[nH]c3ccccc23)cc1C | 1 | x | -4 | 0 | 7 | -75*
COC(=O)c1scc(-c2ccc(C)cc2)c1S(=O)(=O)Nc1cc(C)c(Cl)cc1OC | 11 | 0% | -6 | 0 | 3 | -10
COc1cc(/C=N/NC(=O)CNC(=O)/C=C/c2ccco2)cc(OC)c1OC | 3 | x | -3 | 0 | 31* | 2
CC1=C(C(N)=O)N2C(=O)[C@@H](NC(=O)Cc3ccccc3)C2SC1 (some centres undefined) | x | 3% | x | x | x | x
COc1ccc(OC)c2c1sc(=NC(=O)C1CCCCC1)n2C | 2 | 0% | 0 | 0 | -5 | -8
CCCn1c(SCC(=O)NC2CCCCC2)nnc1C1CC1 | 2 | x | -5 | 0 | 33* | 16
O=C(Nc1ccccn1)c1ccc2c(c1)S(=O)(=O)c1ccccc1C2=O | 0 | 2% | -4 | 0 | 2 | -12
COc1ccc(C(=O)NCCOc2cccc(Oc3ccccc3)c2)cc1OC | 15 | x | -5 | 2 | -3 | -44*
Cc1cccc(NC(=O)CSc2nc3ccc(NC(=O)COc4ccc(Cl)cc4)cc3s2)c1 | 11 | 6% | -1 | 2 | 4 | -32*
O=C(COC(=O)C1CC1)c1c[nH]c2ccccc12 | -4 | -16% | 1 | 0 | 0 | -11
Cc1cc(C)c2c(=O)cc(CSc3nnc(-c4ccccc4)n3C)[nH]c2c1 | 3 | -3% | 2 | -1 | -3 | -10
O=C(CSc1nc2c([nH]c3ccccc32)c(=O)n1-c1ccccc1)N1CCc2ccccc21 | 0 | 0% | -1 | 0 | 1 | -11
COc1cc(NC(=O)CCCOc2cc(=O)n(C)c3ccccc23)cc(OC)c1OC | 3 | 3% | -2 | 1 | 14 | 3
COc1ccccc1-c1nc(SCC(=O)NCc2ccc(C)cc2)c2c(=O)n(C)c(=O)n(C)c2n1 | 0 | -1% | -1 | 0 | 2 | -8
